Screening data from PubChem BioAssay.
E coli growth-1 – E. coli V3065 growth inhibition, primary screen, counter-screen for AddAB inhibitor project, absorbance, OD600; 18 h; inhibition, % at 11.9 µM; 330,000 tested, 0.27% active; AID 449728, 2010;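 active means inhibition above the campaign's mean inhibition across all tested compounds plus 3 SD, cut at about 9.9% in these data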;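 further: uninfected addAB+ strain grown without phage in ampicillin broth; 0% = DMSO wells and 100% = ciprofloxacin 0.95 µg/ml wells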
AddAB inh – growth inhibition of E. coli expressing H. pylori AddAB, primary screen, AddAB inhibitor project, absorbance; inhibition, % at 11.9 µM; 330,000 tested, 0.29% active; in the data active means inhibition above about 12%;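 further: 0% = vehicle wells of infected cells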
Tat export inh – E. coli Tat export inhibitors, primary screen, MC4100, TorA-mCherry reporter, fluorescence, single point; AID 488895, 2010; 340,000 tested, 0.036% active; inhibition, % at 10 µM;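 active means mean replicate inhibition at least 50% and at least half of replicates individually reaching 50%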;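 further: exported cargo escapes ClpAP degradation while cytoplasmic cargo is degraded and loses fluorescence; 0% = median of neutral control wells and 100% = median of NaSCN control wells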
E coli growth-2 – E. coli growth inhibition, primary screen, OD600 | Escherichia coli growth, 23 h; active compounds read low | 330,000 tested, 0.21% active | OD600 absorbance (concentration not given with the values);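 active means OD600 absorbance below the run mean of sample wells minus 3.6 SD, in any replicate, cut at about 0.56 in these data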
phage Ecoli inh – growth loss of phage-infected E. coli, primary screen, RecBCD inhibitor project, absorbance, with phage, HTS. inhibition, % at 11.9 µM. 360,000 tested, 0.26% active. AID 651602, 2012; in the data active means inhibition above about 11%
AddAB confirm – growth loss of phage-infected E. coli expressing H. pylori AddAB, confirmation, AddAB inhibitor project, absorbance, E. coli V3065, T4 phage, triplicate. shares compounds with AddAB inh. OD; T4 phage with gene 2 nonsense mutations. inhibition, % at 11.9 µM. 880 tested, 64% active. AID 488942, 2010;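 active means mean inhibition above a set limit taken from the earlier primary screen, cut at about 13% in these data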;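 further: higher means less bacterial growth since AddAB block lets phage replicate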
RecBCD counter – growth loss of RecBCD+ E. coli with mutant T4 phage, counter-screen for AddAB inhibitor project, absorbance, V66 E. coli; AID 488955, 2010; inhibition, % at 11.9 µM; 880 tested, 73% active; OD growth; shares compounds with AddAB inh;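 active means mean inhibition above the mean of solvent-only control wells plus 3 SD, cut at about 4% in these data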;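 further: optical density read after an 18 h incubation at 37 °C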
bact viab count – bacterial viability inhibition counter-screen, confirmation, counter-screen for AddAB inhibitor project, absorbance | shares compounds with AddAB inh | absorbance (AddAB counterscreen) | inhibition, % at 11.9 µM | 880 tested, 35% active; in the data active means inhibition above about 25%
RecBCD conf – growth loss of phage-infected RecBCD+ E. coli, confirmation, RecBCD inhibitor project, absorbance, E. coli V66, T4 gene 2 phage; 890 tested, 45% active; E. coli V66 + T4 2- phage, growth OD; inhibition, % at 11.9 µM; shares compounds with phage Ecoli inh;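 active means mean inhibition over triplicates exceeding the hit threshold derived in the original primary screen, cut at about 11% in these data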
Ecoli viability – E. coli viability inhibition, counter-screen for RecBCD inhibitor project, absorbance, high throughput; shares compounds with phage Ecoli inh; absorbance (OD) growth; inhibition, % at 11.9 µM; 890 tested, 29% active; in the data active means inhibition above about 20%;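 further: E. coli strain V66 grown with compound alone and no phage infection; 0% = bacteria with DMSO vehicle only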
AddAB phage OD – growth loss of phage-infected AddAB-carrying E. coli, confirmation, counter-screen for RecBCD inhibitor project, absorbance, E. coli V3065, T4 phage | shares compounds with phage Ecoli inh | E. coli expressing H. pylori AddAB + T4 phage, OD growth; gene 2 mutant T4, recBCD-deleted host | inhibition, % at 11.9 µM | 890 tested, 45% active | AID 651984, 2013;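 active means mean inhibition above the solvent-only control wells' mean plus 3 SD, cut at about 22% in these data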;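 further: higher means less bacterial growth from phage killing when AddAB is blocked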
The depositor's hits bear a star; x = not tested or not shown; + = active, no number; ! = repeats disagree. Only some compounds are listed: those with a hit (about 0.5% of all), similar ones and a draw of the others.

SMILES	E coli growth-1	AddAB inh	Tat export inh	E coli growth-2	phage Ecoli inh	AddAB confirm	RecBCD counter	bact viab count	RecBCD conf	Ecoli viability	AddAB phage OD
CCn1nc(-c2ccccc2)nc2c(=O)n(C)c(=O)nc1-2	3	3	-6	0.61	x	x	x	x	x	x	x
CC1(C)NC(=O)C2CCCN21 (stereo not given)	x	x	x	0.7	x	x	x	x	x	x	x
CCOC(=O)[C@]12Cc3cc(Cl)ccc3[C@H]1N(C1CCCCC1)C(=O)c1cc(OC)ccc12	x	x	x	x	11*	x	x	x	5	4	-4
COC(=O)C1=C(c2cccc(OCc3ccccc3)c2)CC2CCC1N2C(=O)NCc1cc(C)oc1C(F)(F)F (stereo not given)	x	x	x	0.69	x	x	x	x	x	x	x
C[n+]1ccc(-c2cc[n+](C)cc2)cc1	10*	12	-5	0.66	22*	x	x	x	13*!	13	21*
CC1OCC(C[N+](C)(C)C)O1 (stereo not given)	x	x	x	0.67	x	x	x	x	x	x	x
CCCNC1=C(C)C(=O)C2=C(C1=O)C(COC(N)=O)[C@]1(OC)C3NC3CN21 (stereo not given in full)	46*	44*	9	0.13*	23*	98*	45*	82*	x	x	x
CN(C)[C@@H]1C(=O)C(C(N)=O)=C(O)[C@@]2(O)C(=O)C3=C(O)c4c(O)cccc4[C@@](C)(O)[C@H]3[C@H](O)[C@@H]12	-1	1	6	x	3	x	x	x	x	x	x
Oc1c(Cl)cccc1Cc1cc(Cl)cc(Cl)c1O	x	x	5	0.38*	15*	x	x	x	5	8	6
CN(C)[C@@H]1C(=O)C(C(N)=O)=C(O)[C@@]2(O)C(=O)C3=C(O)c4c(O)ccc(Cl)c4[C@@](C)(O)[C@H]3C[C@@H]12	81*	79*	163*	x	91*	99*	95*	99*	97*	102*	100*
COc1cc(CNCCc2ccc3c(c2)OCO3)ccc1O	2	5	-12	0.66	5	x	x	x	x	x	x
CN1CCN(c2ccc([N+](=O)[O-])c3no[n+]([O-])c23)CC1	103*	102*	51*	0.057*	30*	101*	19*	89*	14*	17	101*
COC(=O)C1=C(c2cc3ccccc3o2)CC2CCC1N2C(=O)NCc1cccc2ccccc12 (stereo not given)	x	x	x	0.71	x	x	x	x	x	x	x
COC(=O)C1=C(c2ccc3ccccc3c2)CC2CCC1N2C(=O)NCCO (stereo not given)	x	x	x	0.7	x	x	x	x	x	x	x
COC(=O)C1=C(c2ccccc2OCc2ccccc2)CC2CCC1N2C(=O)NCc1cccc(C(F)(F)F)c1 (stereo not given)	x	x	x	0.69	x	x	x	x	x	x	x
CN(C)[C@@H]1C(=O)C(C(N)=O)=C(O)[C@@]2(O)C(=O)C3=C(O)c4c(O)cccc4[C@@](C)(O)C3C[C@@H]12 (stereo not given in full)	100*	94*	147*	x	102*	101*	101*	101*	101*	102*	101*
COC(=O)C1=C(c2ccc(F)cc2OCc2ccccc2)CC2CCC1N2C(=O)NC1CCCCC1 (stereo not given)	x	x	x	0.73	x	x	x	x	x	x	x
C[CH2][Hg][S]c1ccccc1C(=O)O	101*	+	-126	0.06*	+	+	+	98*	+	105*	+
COC(=O)C1=C(c2cccc3c2S(=O)(=O)c2ccccc2-3)CC2CCC1N2C(=O)N1CCc2cc(OC)c(OC)cc2C1 (stereo not given)	x	x	x	0.73	x	x	x	x	x	x	x
Nc1nonc1C(=O)N/N=C/c1ccc([N+](=O)[O-])o1	8	17*	-16	x	18*	99*	6.7*	16	8	5	61*
Cc1cc([N+](=O)[O-])c2ccccc2[n+]1[O-]	21*	28*	-17	0.48*	x	99*	11*	33*	x	x	x
CNS(=O)(=O)c1ccc(N=Cc2c(O)n(-c3ccc(C)cc3)c(=O)[nH]c2=O)cc1	1	1	-7	0.7	0	x	x	x	x	x	x
COc1ccc(CC2=NCCc3cc(OC)c(OC)cc32)cc1OC	x	x	x	x	4	x	x	x	x	x	x
CCCCCCCCC(=O)NCc1ccc(O)c(OC)c1	100*	98*	5	0.69	1	0	0	-3	x	x	x
O=c1[nH]c(=O)n(-c2ccc(Cl)cc2)c(O)c1C=Nc1ccc(S(=O)(=O)Nc2nccs2)cc1	3	9	5	x	12*	x	x	x	6	4	25*
Oc1cc(Cl)ccc1Oc1ccc(Cl)cc1Cl	98*	97*	137*	0.046*	97*	x	x	x	99*	100*	99*
